Test [1] in a line: qHTS assay to identify small molecule agonists of the estrogen receptor alpha (ER-alpha) signaling pathway in the presence of an antagonist - cell viability counter screen (AID 1259386).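 Further: cells exposed to compounds for 22 h at 37 °C before the viability read; nearly all actives have a fitted effect of over 30% in size.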 Further: potency means the concentration at half of the fitted maximal effect. A digest of the protocol: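 The test measures whether compounds kill ER-alpha reporter cells (VM7Luc4E2) under antagonist co-treatment (ICI-182,780, 10.0nM). Fluorescence from CellTiter-Fluor is read after a 22hr exposure.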
A general note: Quantitative high-throughput screening tests each substance at several concentrations.

Test [2] has as its target Progesterone receptor (Homo sapiens) (UniProt P06401). The experiment in a line: qHTS assay to identify small molecule agonists of the progesterone receptor (PR) signaling pathway (AID 1346784; calls by dose curve; further: nearly all actives have a fitted effect of over 30% in size). A digest of the protocol: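 Reporter assay, GripTite PR-UAS-bla HEK 293T cells: 16 hr exposure to DMSO-dissolved compounds at 37C, 5% CO2, in steroid-depleted (2% charcoal-stripped FBS) medium; beta-lactamase measured by FRET fluorescence.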

For test [3] the target is unchanged. The experiment in a line: qHTS assay to identify small molecule antagonists of the progesterone receptor (PR) signaling pathway (AID 1346795; active means well fitted inhibition curve with a large enough effect in the signal ratio in the repeat runs, not every such curve was filed as active; the % refers to the signal ratio). Put shortly: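 Stimulus R5020 at 1 nM final; cells HEK293T PR-UAS-bla; medium with 2% charcoal-stripped FBS; compound exposure 16 hr at 37C, 5% CO2; detection by FRET beta-lactamase substrate, 2 hr, room temperature.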

Test [4] can be described thus: qHTS assay to identify small molecule antagonists of the progesterone receptor (PR) signaling pathway - cell viability counter screen (AID 1346798). Further: series mostly up to about 92 µM; nearly all actives have a fitted effect of over 50% in size. A digest of the protocol:
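In the same plates used for the beta-lactamase readout, cell viability of compound- and R5020-treated PR-UAS-bla HEK293T cells (16 hr, 37C) was assessed by CellTiter-Glo luminescence.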

Test [5] in a line: qHTS assay to identify small molecule agonists of the progesterone receptor (PR) signaling pathway - cell viability counter screen (AID 1346799; calls by dose curve; further: nearly all actives have a fitted effect of over 45% in size). A digest of the protocol: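 Multiplexed viability read: CellTiter-Glo luminescence, 30 min RT, following LiveBLAzer FRET measurement on PR-UAS-bla HEK293T cells exposed to compounds 16 hr.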
Test [6] in a line: qHTS assay to identify small molecule antagonists of the TGF-beta/Smad signaling pathway - cell viability counter screen (AID 1346824). Further: nearly all actives have a fitted effect of over 50% in size. A digest of the protocol:
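SBE-bla HEK 293T cells, incubated overnight, then compound plus 0.25 ng/mL TGF-beta1 (stock added) for 5 hr at 37 C. Viability was read in the same wells by CellTiter-Glo luminescence after 30 min at room temperature.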

The nature of test [7]: qHTS assay to identify small molecule agonists of the TGF-beta/Smad signaling pathway - cell viability counter screen (AID 1346829). Further: top concentration of the series differs between compounds; nearly all actives have a fitted effect of over 45% in size. Put shortly:
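Here the cytotoxicity of library compounds is measured in SBE-bla HEK 293T cells treated for 5 hr, using CellTiter-Glo added to wells already read for the beta-lactamase reporter.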

A short description of test [8]: qHTS assay to identify small molecule agonists of the TGF-beta/Smad signaling pathway (AID 1346859; active means well fitted activation curve with a large enough effect in the signal ratio in the repeat runs, not every such curve was filed as active; the % refers to the signal ratio; further: series mostly up to about 77 µM). A digest of the protocol:
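Screening used HEK 293T SBE-bla cells at 4,000/well. Test agents: 5 hr, 37 C. Detection: FRET substrate, 2 hr RT, then excitation 405 nm with emissions at 460 and 530 nm.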

Test [9] has as its target Thyrotropin-releasing hormone receptor (Homo sapiens) (UniProt P34981). Description: qHTS assay to identify small molecule antagonists of the thyrotropin-releasing hormone receptor (TRHR) signaling pathway (AID 1346877; active means well fitted inhibition curve with a large enough effect in the repeat runs, not every such curve was filed as active; further: series mostly up to about 51 µM). A digest of the protocol: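 Overnight-plated (18 h, 37 °C) HEK293 cells expressing TRHR were dye-loaded 2 h, treated with compound, then stimulated with TRH at 1 nM final. Fluorescence intensity was captured every second for 3 min.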

Test [10] has the same target. Description: qHTS assay to identify small molecule agonists of the thyrotropin-releasing hormone receptor (TRHR) signaling pathway (AID 1346891; calls by dose curve; further: series mostly up to about 58 µM). Put shortly:
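Readout was intracellular calcium fluorescence in TRHR-Hek293 cells. Cells were incubated 18 h, dye-loaded 2 h at 37 °C, and treated with compound in agonist mode.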

Structures are written as SMILES. Several values for one entry are separate records, joined by “and”; a condition that tells them apart may be missing. Equal values may be shown once. Results filed as inconclusive are left out. Activity calls are given as the source filed them. Unless noted, the call rests on the fitted dose curve; in most records, active means well fitted curve in the direction sought with a large enough effect in the repeat runs; inconclusive means weak or mixed curves; inactive means no such curve, though single readings can be large; an effect the other way counts as inactive or inconclusive.

Sequence of Progesterone receptor (Homo sapiens) (P06401 whole entry, looked up): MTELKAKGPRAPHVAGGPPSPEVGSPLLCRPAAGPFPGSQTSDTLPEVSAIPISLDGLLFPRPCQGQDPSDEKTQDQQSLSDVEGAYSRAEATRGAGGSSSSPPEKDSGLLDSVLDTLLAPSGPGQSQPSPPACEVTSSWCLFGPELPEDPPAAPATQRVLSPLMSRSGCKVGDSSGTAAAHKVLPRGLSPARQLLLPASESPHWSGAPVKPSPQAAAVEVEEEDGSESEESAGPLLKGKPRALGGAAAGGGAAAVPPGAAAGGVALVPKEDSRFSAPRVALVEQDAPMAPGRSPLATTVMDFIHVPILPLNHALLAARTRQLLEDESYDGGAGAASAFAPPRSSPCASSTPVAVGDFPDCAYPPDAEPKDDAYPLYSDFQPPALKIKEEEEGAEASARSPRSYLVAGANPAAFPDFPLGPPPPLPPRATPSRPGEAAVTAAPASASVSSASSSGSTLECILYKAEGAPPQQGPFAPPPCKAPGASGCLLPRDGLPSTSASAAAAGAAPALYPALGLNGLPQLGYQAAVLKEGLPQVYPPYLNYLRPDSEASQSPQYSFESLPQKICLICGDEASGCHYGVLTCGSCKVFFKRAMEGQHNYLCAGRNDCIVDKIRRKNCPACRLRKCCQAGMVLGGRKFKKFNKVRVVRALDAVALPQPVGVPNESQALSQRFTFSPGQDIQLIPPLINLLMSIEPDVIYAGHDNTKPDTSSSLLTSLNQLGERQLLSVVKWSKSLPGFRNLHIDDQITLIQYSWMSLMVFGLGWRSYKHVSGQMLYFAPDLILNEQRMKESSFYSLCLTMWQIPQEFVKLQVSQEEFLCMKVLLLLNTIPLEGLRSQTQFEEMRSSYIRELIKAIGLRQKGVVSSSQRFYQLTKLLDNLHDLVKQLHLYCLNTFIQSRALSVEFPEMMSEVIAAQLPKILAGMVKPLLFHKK
Sequence of Thyrotropin-releasing hormone receptor (Homo sapiens) (P34981 whole entry, looked up): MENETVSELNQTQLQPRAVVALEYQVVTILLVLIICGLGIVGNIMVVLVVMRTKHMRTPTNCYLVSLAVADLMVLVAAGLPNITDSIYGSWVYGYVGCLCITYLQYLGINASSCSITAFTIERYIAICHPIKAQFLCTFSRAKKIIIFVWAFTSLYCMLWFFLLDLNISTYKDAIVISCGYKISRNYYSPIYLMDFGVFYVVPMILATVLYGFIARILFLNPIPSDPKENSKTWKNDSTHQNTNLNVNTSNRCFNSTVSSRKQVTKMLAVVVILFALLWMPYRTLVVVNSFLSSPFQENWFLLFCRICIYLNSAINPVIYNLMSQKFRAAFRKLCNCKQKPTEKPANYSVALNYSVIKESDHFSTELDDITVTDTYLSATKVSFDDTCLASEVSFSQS

As to `O=C1CN(/N=C/c2ccc([N+](=O)[O-])o2)C(=O)N1`, the Potency in [1] was 30.5 µM (active) and 54.5 µM (active) and 18.8 µM (active). For the same molecule, the Potency result in [2], in test [4], in test [5] and in [7] was “inactive” in each case. Further, the molecule was called inactive in test [3], in test [6], in [8], in test [9] and in [10].
Take `O=C(O)c1cccc([N+](=O)[O-])c1`: the Potency result in [1], in [2], in [4], in test [5] and in test [7] was “inactive” throughout. Besides, the call in test [3], in test [6], in test [8], in [9] and in [10] was inactive.
As to `OCCc1ccccc1`, the Potency entry in test [1], in [2], in test [4], in test [5] and in test [7] was “inactive” throughout. The molecule was classed as inactive in test [3], in test [6], in test [8], in test [9] and in test [10].
On to `Cc1ccc(C)c(OCCCC(C)(C)C(=O)O)c1`, for which the Potency result in test [1], in [2], in [4], in test [5] and in [7] was “inactive” throughout. The result in [3], in test [6] and in [8] was inactive.
Turning to `O=c1ccc2ccccc2o1`, the Potency result in test [1], in test [2], in test [4] and in test [5] was “inactive” throughout. Also, the molecule was classed as inactive in test [3], in [6] and in test [8].
As to `CCC1(c2ccccc2)C(=O)NCNC1=O`, the Potency result in [1], in [2], in test [4] and in test [5] was “inactive” throughout. The call in [3], in test [6] and in test [8] was inactive.
Take `NC(N)=O`: the Potency entry in test [1], in test [2], in [4], in [5] and in test [7] was “inactive” in each case. Moreover, the outcome in test [3], in test [6] and in test [8] was inactive.
As for `CCCCC1C(=O)N(c2ccccc2)N(c2ccccc2)C1=O`, the Potency result in [1], in test [2], in test [4], in test [5] and in test [7] was “inactive” throughout. The outcome in [3], in test [6], in test [8], in test [9] and in test [10] was inactive.
Regarding `NC(=O)c1ccccc1O`, the Potency result in [1], in test [2], in test [4], in test [5] and in test [7] was “inactive” throughout. Also, the molecule was classed as inactive in test [3], in [6], in [8], in test [9] and in test [10].
For `Cc1ccc(O)cc1`, the Potency result in [1], in [2], in [4], in [5] and in test [7] was “inactive” throughout. Further, the result in [3], in test [6], in test [8], in test [9] and in [10] was inactive.
In the case of `CCCNC(=O)NS(=O)(=O)c1ccc(Cl)cc1`, the Potency result in test [1], in [2], in test [4], in test [5] and in test [7] was “inactive” throughout. Further, the result in [3], in test [6] and in test [8] was inactive.
As to `Nc1ccc(C(=O)O)cc1`, the Potency result in test [1], in test [2], in [4], in [5] and in [7] was “inactive” throughout. Also, the call in [3], in test [6] and in test [8] was inactive.
Take `NNC(=O)c1ccncc1`: the Potency entry in [1], in test [2], in test [4], in test [5] and in test [7] was “inactive” each time. Moreover, the call in test [3], in test [6] and in [8] was inactive.
As for `NC(=O)c1cnccn1`, the Potency entry in test [1], in test [2], in test [4], in test [5] and in [7] was “inactive” in each case. Moreover, the outcome in test [3], in test [6], in [8], in test [9] and in test [10] was inactive.
Take `O=C(O)CCCCCCCC(=O)O`: the Potency entry in [1], in test [2], in test [4], in test [5] and in test [7] was “inactive” each time. Besides, the molecule was classed as inactive in test [3], in test [6], in test [8], in [9] and in [10].
In the case of `C1N2CN3CN1CN(C2)C3`, the Potency result in test [1], in test [2], in test [4], in test [5] and in test [7] was “inactive” throughout. The result in [3], in test [6], in test [8], in test [9] and in test [10] was inactive.
Turning to `Cc1cn([C@H]2C[C@H](N=[N+]=[N-])[C@@H](CO)O2)c(=O)[nH]c1=O`, the Potency result in test [1], in [2], in test [4], in [5] and in [7] was “inactive” in each case. The molecule was called inactive in test [3], in test [6] and in test [8].

(Values after PubChem BioAssay (Tox21).)
